# Reference: PubChem BioAssay AID492973 (The Scripps Research Institute Molecular Screening Center, 2010)
# Unmarked numbers belong to inactive results. Calls of active or inactive are those of the source.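 How the source made its calls: active means inhibition above 50% of the enzyme in parasite cell lysate; inactive means the rest.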
# Experiment: malaria lysate leucine aminopeptidase inhibition – cell lysate, fluorescence, Plasmodium falciparum lysate, powder samples, late-stage follow-up (AID 492973)
# Settings: P. falciparum cell lysate, H-Leu-NHMec fluorescence; at 5 µM; active compounds read high
row,SMILES,inhibition
1,COc1cc(NC(=O)CSc2nc3ccccc3cc2C)c(C(=O)O)cc1OC,67% (active)
2,COC(=O)c1c(-c2cc(C)ccc2C)csc1NC(=O)[C@@H]1CC=CC[C@@H]1C(=O)O,64% (active)
3,CCc1cc2ccc(C)cc2nc1SCC(=O)Nc1cc(OC)c(OC)cc1C(=O)O,69% (active)
4,CCc1ccc(Nc2nnc(SC3CCOC3=O)s2)cc1 (stereo not given),43%
5,O=C(O)Cc1ccc(NC(=O)Nc2ccc(Br)cc2)cc1,41%
6,Cc1ccc(Nc2nnc(SCc3cc(=O)n4ccsc4n3)s2)c(C)c1,22%
7,COc1cc(NC(=O)CSc2nnc3c(C)cc4cc(C)cc(C)c4n23)c(C(=O)O)cc1OC,55% (active)
8,CCOc1ccc(NC(=O)Nc2cccs2)cc1,48%
9,Cc1ccc(Nc2nnc(SC3CCOC3=O)s2)cc1 (stereo not given),57% (active)
10,CCOc1ccc(NC(=O)Nc2ccc3nccnc3c2)cc1,25%
11,Cc1ccc(-c2c(C)sc(NC(=O)[C@@H]3C4CCC(O4)[C@@H]3C(=O)O)c2C(=O)OC(C)C)cc1 (stereo not given in full),23%
12,COC(=O)c1c(-c2ccc(C)cc2)csc1NC(=O)[C@H]1CC=CC[C@H]1C(=O)O,58% (active)
13,CCc1cc2ccccc2nc1SCC(=O)Nc1cc(OC)c(OC)cc1C(=O)O,68% (active)
14,COc1cc(NC(=O)CSc2nc3cc(C)ccc3cc2C)c(C(=O)O)cc1OC,64% (active)
15,COc1ccc(NC(=O)CSc2nc(O)cc(=O)n2C)cc1,29%
16,O=C(Nc1ccc(Cl)cc1)Nc1cccc(C(=O)O)c1,65% (active)
17,CCOC(=O)c1c(-c2ccc(C)cc2)csc1NC(=O)[C@H]1CC=CC[C@H]1C(=O)O,48%
18,Cc1cc(C(=O)COC(=O)c2ccc[nH]c2=O)c(C)n1-c1ccccc1,36%
19,CCc1ccc(NC(=O)[C@H]2CC=CC[C@H]2C(=O)O)cc1,22%
20,O=C(CSc1nnc(Nc2ccccc2)s1)NN1C(=O)NC2(CCCCC2)C1=O,57% (active)
21,COC(=O)c1c(-c2ccco2)csc1NC(=O)[C@H]1CC=CC[C@H]1C(=O)O,51% (active)
22,CCN(CC)c1ccc(NC(=O)CSc2nc(C)cc(=O)[nH]2)cc1,52% (active)
23,CCCCc1c(O)nc(SCC(=O)Nc2ccc3c(c2)CCC3)[nH]c1=O,21%
24,CCOc1cccc(-c2cc(=O)[nH][nH]2)c1,43%
25,S=c1nc(-c2ccccc2Br)[nH][nH]1,26%
